Over roughly 33,000 sequences, “normalized occupancy” has its median near 0.075; the highest 2% begin near 0.095. The full list was thinned out, with the highest values kept by preference.

MaxL homodimer, sequence (P61244 whole entry): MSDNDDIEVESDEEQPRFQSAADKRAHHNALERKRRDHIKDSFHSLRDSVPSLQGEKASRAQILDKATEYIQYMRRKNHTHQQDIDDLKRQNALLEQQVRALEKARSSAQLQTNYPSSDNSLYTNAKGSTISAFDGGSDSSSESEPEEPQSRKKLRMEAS

The target of the assay is MaxL homodimer (Homo sapiens, UniProt P61244 1-160). The assay can be described thus: universal protein-binding microarray (PBM); PBS-based mixture, 10 nM His-tagged protein dimer, 2% milk, 200 ng/uL BSA, 50 ng/uL salmon testes DNA, 0.02% TX-100; detection with Alexa 488 anti-His antibody;; high values mean tight binding. As to conditions: protein: recombinant; tags: C-terminal His-tag (pET21a); chain copies: 2; dsDNA, one strand shown. Put shortly:
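Binding occupancy is a fluorescence intensity normalised to the intensity of the highest-ranked sequence word. Those intensities came from 8-mers on Agilent 4 x 44 K 'all 10-mer' universal arrays incubated with 10 nM His-tagged protein dimer. Bound protein was detected with 10 ng/μL fluorophore-conjugated anti-His antibody before scanning on a GenePix 4400A.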
As to GTTTCCTA, the binding signal was 0.0787 normalized occupancy. The same measure for ATAGCATA: 0.0872 normalized occupancy; for CTGCACGA: 0.0824 normalized occupancy.

Turning to ATATGCTC, the binding signal was found to be 0.0928 normalized occupancy. As for AAGCGTTG, the figure is 0.076 normalized occupancy.

For CTCGCCTC, the binding signal was 0.0748 normalized occupancy. The same measure for GCACGTGA: 0.36 normalized occupancy.

In the case of CGGCACAA, the binding signal was 0.0773 normalized occupancy.

Take CATGCACC: the binding signal turned out to be 0.0986 normalized occupancy. On to CGGGGGCA, for which the binding signal stood at 0.0747 normalized occupancy.

For CCCATCTA, the binding signal was determined as 0.0745 normalized occupancy.

For the sequence TCAATAGA, the binding signal was determined as 0.0745 normalized occupancy. As for CATGTGTA, the figure is 0.131 normalized occupancy. With ACTTTAAG, the binding signal turned out to be 0.0722 normalized occupancy. The same measure for AAGCACGC: 0.0949 normalized occupancy; for AAACCTTA: 0.0742 normalized occupancy. As for TCTCACAA, the figure is 0.0786 normalized occupancy; as for AACGAGGA, 0.088 normalized occupancy. In the case of GACCATGA, the binding signal worked out at 0.0823 normalized occupancy. As for AAGGCATA, the figure is 0.0742 normalized occupancy. The same measure for CAATTTCA: 0.0751 normalized occupancy; for GATGCTAA: 0.0749 normalized occupancy. Regarding CACCGTGC, the binding signal worked out at 0.0868 normalized occupancy. ATTAGTCA: the binding signal is 0.0775 normalized occupancy.

Regarding ATGCGGAG, the binding signal was 0.0844 normalized occupancy. The same measure for AGCATCCG: 0.0757 normalized occupancy; for AGTCAGCG: 0.0777 normalized occupancy. The same measure for GAAGTTAC: 0.0721 normalized occupancy; for ACAACACC: 0.0812 normalized occupancy. On to AATATGAC, for which the binding signal is 0.0855 normalized occupancy. The same measure for ACAGCACG: 0.0906 normalized occupancy; for ACGAGACA: 0.0856 normalized occupancy.

Take ACCTGGCT: the binding signal turned out to be 0.0765 normalized occupancy. As for AGGTGTAT, the figure is 0.0924 normalized occupancy; as for GCGTGGGA, 0.125 normalized occupancy. The same measure for ACCATGGA: 0.0861 normalized occupancy; for CGAATTCC: 0.0757 normalized occupancy; for CCCGTGCG: 0.0872 normalized occupancy. The same measure for AACGCGGC: 0.0757 normalized occupancy. For ACCTCAAA, the binding signal is 0.0749 normalized occupancy. The same measure for GCCATCAC: 0.0781 normalized occupancy; for AAGCATGT: 0.0997 normalized occupancy. As for CATGCATA, the figure is 0.0989 normalized occupancy; as for ATCCCACG, 0.093 normalized occupancy; as for CAACGTGA, 0.118 normalized occupancy.

As to CGGCATGA, the binding signal is 0.0962 normalized occupancy. The same measure for CTCCTTCC: 0.081 normalized occupancy; for ACCACCTA: 0.082 normalized occupancy. The same measure for GATGTGAC: 0.0817 normalized occupancy; for ACGACGTA: 0.0786 normalized occupancy.

For GTGTGCTA, the binding signal was 0.0884 normalized occupancy. The same measure for ATCCGTGG: 0.078 normalized occupancy; for ACGGCATA: 0.0754 normalized occupancy.

For AGGTGGAA, the binding signal was 0.0722 normalized occupancy. On to CAACACGC, for which the binding signal came to 0.0995 normalized occupancy. With CGTGTGCC, the binding signal is 0.0918 normalized occupancy. As for AGCTATAA, the figure is 0.0785 normalized occupancy; as for AATTAATC, 0.0741 normalized occupancy; as for GAGGCCCC, 0.0733 normalized occupancy. The same measure for AATTAGTG: 0.0813 normalized occupancy.

Take AAGGACAC: the binding signal was 0.0757 normalized occupancy. For ACCACCTG, the binding signal is 0.106 normalized occupancy. AGGTGGGG: the binding signal was 0.0822 normalized occupancy. Take CGCGTGGC: the binding signal came out at 0.154 normalized occupancy.

Consider GCGCGTGA, for which the binding signal worked out at 0.106 normalized occupancy. As for GAACACAC, the figure is 0.0767 normalized occupancy; as for ATGAGCGG, 0.0799 normalized occupancy.

Regarding AGCGTGCA, the binding signal was 0.108 normalized occupancy. The same measure for CCATGCGG: 0.145 normalized occupancy; for ACCCAAAG: 0.072 normalized occupancy; for CTAGAAGA: 0.0731 normalized occupancy. As for CGGCGTGA, the figure is 0.0839 normalized occupancy; as for CACACATC, 0.0888 normalized occupancy; as for AAAATCTC, 0.0762 normalized occupancy. The same measure for AACGACTG: 0.0722 normalized occupancy.

On to CGCATGTA, for which the binding signal stood at 0.105 normalized occupancy. In the case of AGCGTGTC, the binding signal amounted to 0.0932 normalized occupancy. With ACCACGAA, the binding signal came to 0.0771 normalized occupancy. For the sequence GCGTGCCA, the binding signal was found to be 0.09 normalized occupancy. The same measure for TACATGTA: 0.0978 normalized occupancy. Take CACGTAAG: the binding signal worked out at 0.0796 normalized occupancy.

With CACGTGTA, the binding signal stood at 0.536 normalized occupancy. Consider GACATGCC, for which the binding signal amounted to 0.0968 normalized occupancy.

For GATGTTGC, the binding signal came to 0.0781 normalized occupancy.

AACACATT: the binding signal came to 0.0903 normalized occupancy. Regarding ACTCGTGG, the binding signal is 0.0955 normalized occupancy. The same measure for AACATACG: 0.0835 normalized occupancy; for CTGCTCCC: 0.0741 normalized occupancy; for CCATGCAG: 0.0965 normalized occupancy. With GGTTCTAC, the binding signal turned out to be 0.0735 normalized occupancy.

As for CCGTGTCG, the binding signal came to 0.075 normalized occupancy. As for AATAGTGC, the figure is 0.0733 normalized occupancy. As for ATGCTTTC, the figure is 0.0842 normalized occupancy; as for CACATGAC, 0.129 normalized occupancy. The same measure for CCAATTCG: 0.0738 normalized occupancy; for CACGTGCC: 0.521 normalized occupancy.

For the sequence ACCACGGG, the binding signal turned out to be 0.0834 normalized occupancy. Consider AATCTAAA, for which the binding signal turned out to be 0.0727 normalized occupancy. As to CGAGGTGA, the binding signal came to 0.0813 normalized occupancy.

For CCTGCTGA, the binding signal came out at 0.0756 normalized occupancy. With CACACGCC, the binding signal is 0.0955 normalized occupancy. As for CTTGTGCC, the figure is 0.0778 normalized occupancy. The same measure for ACAACACG: 0.0955 normalized occupancy; for GAGACATC: 0.0756 normalized occupancy. As for ATCCACGG, the figure is 0.0796 normalized occupancy; as for AAGTTAGA, 0.0733 normalized occupancy; as for GGAGTGCA, 0.0787 normalized occupancy. Consider CGACATGA, for which the binding signal came out at 0.0858 normalized occupancy. Turning to CATATGGC, the binding signal worked out at 0.0994 normalized occupancy. For the sequence AGAGTGAC, the binding signal amounted to 0.0747 normalized occupancy. In the case of ATAAGTAA, the binding signal stood at 0.0793 normalized occupancy. With ACCACGTA, the binding signal is 0.0816 normalized occupancy. For the sequence CGAATGCA, the binding signal was 0.0799 normalized occupancy. As for CCAACAAG, the figure is 0.0776 normalized occupancy. Take CCCCCCCA: the binding signal came to 0.0901 normalized occupancy. As for AGGCGTCG, the figure is 0.0733 normalized occupancy; as for GCATGTCC, 0.0929 normalized occupancy; as for ATGCATTA, 0.0869 normalized occupancy.

CCACATAA: the binding signal was 0.0799 normalized occupancy.

Consider CATGCTTA, for which the binding signal came out at 0.104 normalized occupancy. For GATGCCCC, the binding signal turned out to be 0.0764 normalized occupancy. The same measure for AACACATA: 0.0823 normalized occupancy; for ACCTTCAA: 0.0719 normalized occupancy. With CACGCATA, the binding signal was determined as 0.0976 normalized occupancy.

As for CCATAGGA, the binding signal was determined as 0.0736 normalized occupancy. The same measure for GGGTGACC: 0.0751 normalized occupancy; for CATATTGA: 0.0806 normalized occupancy. The same measure for ACATGGAG: 0.0868 normalized occupancy; for TCAGGCAA: 0.0718 normalized occupancy.

For CGTGGTAA, the binding signal amounted to 0.096 normalized occupancy. As for AACGTGGG, the figure is 0.114 normalized occupancy; as for AAGGTGCT, 0.0733 normalized occupancy. Regarding AACCACGA, the binding signal stood at 0.0902 normalized occupancy. As for ACGTAGCC, the figure is 0.0725 normalized occupancy; as for CCCTTGCA, 0.0735 normalized occupancy; as for CTACGCAC, 0.0773 normalized occupancy. As to GCCTACCC, the binding signal was found to be 0.0797 normalized occupancy. As for CGAAAATC, the figure is 0.0726 normalized occupancy; as for CCATATCG, 0.083 normalized occupancy; as for CGTGTTCA, 0.1 normalized occupancy.

In the case of AGCAGATC, the binding signal was 0.077 normalized occupancy. For the sequence ACATGGCG, the binding signal worked out at 0.098 normalized occupancy. In the case of CCATGATA, the binding signal stood at 0.0845 normalized occupancy. As for GAGTCAGC, the figure is 0.0763 normalized occupancy; as for GGCATGAA, 0.081 normalized occupancy; as for GTGAGTGA, 0.0775 normalized occupancy. On to CAAGCGAG, for which the binding signal is 0.0757 normalized occupancy. The same measure for GATATGCA: 0.0792 normalized occupancy. Take GGCATGTA: the binding signal was 0.0812 normalized occupancy. The same measure for AACAGGTC: 0.0733 normalized occupancy; for AGAGCATA: 0.0815 normalized occupancy; for CACCTGAG: 0.0741 normalized occupancy. As for AGCGTATG, the figure is 0.0754 normalized occupancy; as for GCATATGA, 0.0934 normalized occupancy; as for CGCGTGAC, 0.134 normalized occupancy.

Regarding CCGATGAC, the binding signal came to 0.0747 normalized occupancy. The same measure for AGGTGTTG: 0.0828 normalized occupancy; for CACCCACC: 0.0828 normalized occupancy. The same measure for CTCCATGA: 0.0798 normalized occupancy. For CCACGTGA, the binding signal was 0.482 normalized occupancy. As for ACCCACGT, the figure is 0.0984 normalized occupancy; as for CGTGTGAC, 0.0871 normalized occupancy; as for ATCATGGC, 0.0863 normalized occupancy. As for CATGTTTC, the figure is 0.0831 normalized occupancy. Turning to CACGCTGA, the binding signal is 0.115 normalized occupancy. Turning to ACATGGCC, the binding signal worked out at 0.0878 normalized occupancy.

With ATAGCGTG, the binding signal amounted to 0.104 normalized occupancy. As for ACCACCTC, the figure is 0.0834 normalized occupancy. The same measure for CTGTGGAC: 0.0726 normalized occupancy; for ATGTGAGA: 0.0969 normalized occupancy; for AGTGCACG: 0.0853 normalized occupancy. The same measure for AAAAGCTA: 0.0755 normalized occupancy.

Source of the values: article PMC4242493, “Sequence specificity incompletely defines the genome-wide occupancy of Myc”.
